# Biological target: T1, Methionyl-tRNA synthetase, putative (Leishmania donovani (strain BPK282A1)) (UniProt E9BF75)
# T1 sequence (whole entry): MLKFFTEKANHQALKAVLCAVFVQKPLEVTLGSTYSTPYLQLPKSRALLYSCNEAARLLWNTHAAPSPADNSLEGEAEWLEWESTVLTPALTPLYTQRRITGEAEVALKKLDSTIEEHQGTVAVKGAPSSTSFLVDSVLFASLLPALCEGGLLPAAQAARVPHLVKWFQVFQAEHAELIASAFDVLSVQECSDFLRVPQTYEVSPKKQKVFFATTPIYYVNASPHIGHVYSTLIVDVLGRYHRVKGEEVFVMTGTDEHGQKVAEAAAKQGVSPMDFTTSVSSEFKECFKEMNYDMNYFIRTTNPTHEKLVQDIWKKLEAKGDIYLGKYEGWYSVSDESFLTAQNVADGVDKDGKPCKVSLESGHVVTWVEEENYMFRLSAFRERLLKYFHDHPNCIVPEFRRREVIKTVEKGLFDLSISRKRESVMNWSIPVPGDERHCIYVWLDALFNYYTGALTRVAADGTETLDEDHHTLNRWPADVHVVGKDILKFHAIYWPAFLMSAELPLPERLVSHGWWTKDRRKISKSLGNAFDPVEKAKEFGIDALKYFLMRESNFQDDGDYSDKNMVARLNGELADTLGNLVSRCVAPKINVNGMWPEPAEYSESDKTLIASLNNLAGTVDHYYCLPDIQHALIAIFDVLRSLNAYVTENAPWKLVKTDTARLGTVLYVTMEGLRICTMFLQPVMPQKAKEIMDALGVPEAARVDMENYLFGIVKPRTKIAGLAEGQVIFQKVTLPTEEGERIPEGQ
# Experiment: Leishmania donovani Methionine tRNA synthetase (LdMetRS):v7. Dose response assay
# Assay type: functional
# Design: conc 80 nM, time 150 minutes
structure (smiles),measurement,setting,value
CC(=O)N1CCN(c2ccc3ncc(-c4ccc5onc(N)c5c4)n3n2)CC1,PXC50,MAX_EFFECT 15.77608142,< 4
same,PXC50,MAX_EFFECT 16.66666667,< 4
CC(C)C[C@H](N)COc1ccc(OCc2ccccc2)c(F)c1,PXC50,MAX_EFFECT 25.05175983,< 4
same,PXC50,MAX_EFFECT 28.78464819,< 4
CC(C)C[C@@H](COc1cccc(F)c1Oc1ccc(Cl)cc1)N(C)C,PXC50,MAX_EFFECT 6.418219462,< 4
same,PXC50,MAX_EFFECT 11.30063966,< 4
Cc1cc2c(N3CCN(CCO)CC3)nc(-c3cccnc3)nc2s1,PXC50,MAX_EFFECT 11.05527638,< 4
same,PXC50,MAX_EFFECT 12.53071253,< 4
CC1CCN(c2nc3c(c(C(F)(F)F)n2)CCCCC3)CC1,PXC50,MAX_EFFECT 8.396946565,< 4
same,PXC50,MAX_EFFECT 11.83879093,< 4
Cc1nc(NC(C(=O)O)C(C)C)c2c3c(sc2n1)CCC3 (stereo not given),PXC50,MAX_EFFECT 7.537688442,< 4
same,PXC50,MAX_EFFECT 7.616707617,< 4
Fc1ccc(CN2CCC(F)(F)C3(CCN(c4cnccn4)C3)C2)cc1 (stereo not given),PXC50,MAX_EFFECT 10.88435374,< 4
same,PXC50,MAX_EFFECT 11.21495327,< 4
Cc1nn(C)cc1-c1cc(C(F)(F)F)nc(NC2CCN(C)CC2)n1,PXC50,MAX_EFFECT 9.138381201,< 4
same,PXC50,MAX_EFFECT 9.921671018,< 4
CCc1nc(NC(C(=O)O)C(C)C)c2cc(CC)sc2n1 (stereo not given),PXC50,MAX_EFFECT 9.289617486,< 4
same,PXC50,MAX_EFFECT 12.29946524,< 4
Fc1cccc(OC[C@@H]2CNCCO2)c1Oc1ccc(Cl)cc1,PXC50,MAX_EFFECT 6.609808102,< 4
same,PXC50,MAX_EFFECT 8.902691511,< 4
Cc1nc(N2CCCC2)c2c3c(sc2n1)CCCC3,PXC50,MAX_EFFECT 9.895833333,< 4
same,PXC50,MAX_EFFECT 12.71929825,< 4
COC(=O)CCNc1nc(CN2CCCCC2)nc2sc3c(c12)CCC3,PXC50,MAX_EFFECT 7.808564232,< 4.31
same,PXC50,MAX_EFFECT 7.888040712,< 4
CCN(CC)c1ccc2ccc(C(=O)N(C)C)cn12,PXC50,MAX_EFFECT 27.22222222,< 4
same,PXC50,MAX_EFFECT 35.21126761,< 4
Nc1noc2ccc(-c3cnc4ccc(NCc5ccncc5)nn34)cc12,PXC50,MAX_EFFECT 14.75826972,< 4
same,PXC50,MAX_EFFECT 25.87719298,< 4
Cc1cc2c(N3CCCCC3)nc(-c3cccnc3)nc2s1,PXC50,MAX_EFFECT 30.15075377,< 4
same,PXC50,MAX_EFFECT 37.1007371,< 4
Cc1sc2nc(CCN)nc(N3CCS(=O)(=O)CC3)c2c1C,PXC50,MAX_EFFECT 6.266318538,< 4
same,PXC50,MAX_EFFECT 7.049608355,< 4
CNS(=O)(=O)c1cc(C(C)C)c(Br)cc1C(C)C,PXC50,MAX_EFFECT 9.649122807,< 4
same,PXC50,MAX_EFFECT 14.58333333,< 4
FC1(F)CCN(Cc2ccncc2)CC12CCN(c1cccnc1)C2 (stereo not given),PXC50,MAX_EFFECT 5.981308411,< 4
same,PXC50,MAX_EFFECT -0.453514739,< 4
O=C(NCC1(O)CCCCC1)c1cc(=O)c2cc[nH]c(=O)c2o1,PXC50,MAX_EFFECT 6.333973129,< 4
same,PXC50,MAX_EFFECT 9.409888357,< 4
Cc1ccc(N2CCC3(CN(Cc4cccs4)CCC3(F)F)C2)nn1 (stereo not given),PXC50,MAX_EFFECT 4.988662132,< 4
same,PXC50,MAX_EFFECT 10.8411215,< 4
COCCNc1nc(CN2CCOCC2)nc2sc3c(c12)CCCC3,PXC50,MAX_EFFECT -0.877192982,< 4
same,PXC50,MAX_EFFECT -1.5625,< 4
CC(C)C[C@@H](N)COc1cccc(F)c1Oc1cccc(Cl)c1,PXC50,"BOTTOM 1.372222408, HILLSLOPE 1.087653332, MAX_EFFECT 50.72463768, TOP 100.0",4.03
same,PXC50,"BOTTOM -0.306407193, HILLSLOPE 1.563618531, MAX_EFFECT 56.92963753, TOP 100.0",4.11
CN(C)C(=O)CNC(=O)c1ccc2ccc(N(C)CC3CC3)n2c1,PXC50,MAX_EFFECT 21.76870748,< 4
same,PXC50,MAX_EFFECT 29.90654206,< 4
CC(=O)N[C@H](COc1cccc(F)c1Oc1ccc(Cl)cc1)CC(C)C,PXC50,MAX_EFFECT 3.105590062,< 4
same,PXC50,MAX_EFFECT 4.051172708,< 4
CCNc1cc(-c2ccccn2)nc(Nc2ccc(F)c(Cl)c2)n1,PXC50,MAX_EFFECT 18.84057971,< 4
same,PXC50,MAX_EFFECT 22.81449893,< 4
NCC1CC1c1ccc(Cl)cc1Cl (stereo not given),PXC50,"BOTTOM -0.51010351, HILLSLOPE 1.132508714, MAX_EFFECT 55.5075594, TOP 100.0",3.07
same,PXC50,MAX_EFFECT 48.09885932,< 3
CC(=O)NCc1nnc2n1CCN(c1nc(C)nc3sccc13)CC2,PXC50,MAX_EFFECT 6.527415144,< 4
same,PXC50,MAX_EFFECT 9.921671018,< 4
Cc1sc2nc(C(F)(F)F)nc(N3CCCN(C)CC3)c2c1C,PXC50,MAX_EFFECT 3.916449086,< 4
same,PXC50,MAX_EFFECT 8.877284595,< 4
Cc1nc(N(Cc2ccncc2)CC2CCCO2)c2ccsc2n1 (stereo not given),PXC50,MAX_EFFECT 13.31592689,< 4
same,PXC50,MAX_EFFECT 17.75456919,< 4
CNC(=O)CN(C)c1nc(C)nc2sc3c(c12)CCC3,PXC50,MAX_EFFECT 5.291005291,< 4
same,PXC50,MAX_EFFECT 6.4,< 4
COCCNc1nc(-c2ccc(C)cc2)cc(C(F)(F)F)n1,PXC50,MAX_EFFECT 7.978723404,< 4
same,PXC50,MAX_EFFECT 8.29015544,< 4
CS(=O)(=O)N1CCN(c2ccc3ncc(C(=O)NC4CCCC4)cn23)CC1,PXC50,MAX_EFFECT 7.456140351,< 4
same,PXC50,MAX_EFFECT 9.895833333,< 4
Cc1nc(N2CCN(c3ccccn3)CC2)c2c3c(sc2n1)CCCC3,PXC50,MAX_EFFECT 22.61306533,< 4
same,PXC50,MAX_EFFECT 22.85012285,< 4
Cc1sc2nc(CN3CCOCC3)nc(NC3CC3)c2c1C,PXC50,MAX_EFFECT 8.673469388,< 4
same,PXC50,MAX_EFFECT 8.838383838,< 4
Cc1nc(N(C)CC(=O)Nc2cc(C)on2)c2c3c(sc2n1)CCC3,PXC50,MAX_EFFECT 9.844559585,< 4
same,PXC50,MAX_EFFECT 10.63829787,< 4
CC(C)(C)c1nc(NCCO)c2c3c(sc2n1)CCCC3,PXC50,MAX_EFFECT 6.632653061,< 4
same,PXC50,MAX_EFFECT 7.323232323,< 4
COCCNc1nc(C)nc2sc3c(c12)CCCC3,PXC50,MAX_EFFECT 3.174603175,< 4
same,PXC50,MAX_EFFECT 4.266666667,< 4
COc1ccc(-c2cc(C(F)(F)F)nc(N3CCN(C)CC3)n2)cc1,PXC50,MAX_EFFECT 16.41414141,< 4
same,PXC50,MAX_EFFECT 20.40816327,< 4
O=C(CO)N1CCC(F)(F)C2(CCN(c3ccccc3)C2)C1 (stereo not given),PXC50,MAX_EFFECT 15.37037037,< 4
same,PXC50,MAX_EFFECT 18.30985915,< 4
O=C(c1c[nH]cn1)N1CCC(F)(F)C2(CCN(c3ccccn3)C2)C1 (stereo not given),PXC50,MAX_EFFECT 10.79812207,< 4
same,PXC50,MAX_EFFECT 12.40740741,< 4
CN1CCN(C(=O)CNC(=O)c2ccc3ccc(N4CCN(S(C)(=O)=O)CC4)n3c2)CC1,PXC50,"BOTTOM 0.0904, HILLSLOPE 2.137945772, MAX_EFFECT 50.23923445, TOP 52.555747",4.83
same,PXC50,"BOTTOM 3.391781155, HILLSLOPE 3.900764743, MAX_EFFECT 59.59780622, TOP 59.91227163",4.76
Cc1nc(N[C@H](C(=O)O)C(C)C)c2c3c(sc2n1)CCCC3,PXC50,MAX_EFFECT 7.978723404,< 4
same,PXC50,MAX_EFFECT 8.29015544,< 4
Cn1cc(CN2CCC(F)(F)C3(CCN(c4ncccn4)C3)C2)cn1 (stereo not given),PXC50,MAX_EFFECT -0.938967136,< 4
same,PXC50,MAX_EFFECT -2.777777778,< 4
O=C(O)C1CCCN1c1nc(-c2ccc(Cl)c(Cl)c2)cc(C(F)(F)F)n1 (stereo not given),PXC50,MAX_EFFECT 9.660574413,< 4
same,PXC50,MAX_EFFECT 10.44386423,< 4
Cc1nc(N2CCN(CCO)CC2)c2c(-c3ccccc3)csc2n1,PXC50,MAX_EFFECT 6.12244898,< 4
same,PXC50,MAX_EFFECT 9.848484848,< 4
